From PubChem BioAssay (NCATS)
Values joined by “and” are separate entries in the source; they are usually repeats but may differ in a detail not shown here. Equal entries are not always repeated. Records with an inconclusive call do not appear. Active and inactive are the calls of the source. Unless noted, calls come from the whole dose curve; as a rule, active = well fitted curve in the direction sought with a large enough effect; inconclusive = small, poorly fitted or top-dose-only effect, or another doubt; inactive = no such curve, though single readings can be large; an effect the other way counts as inactive or inconclusive.

Key:
[1] = biological target: Cytochrome P450 3A4 (Homo sapiens) (UniProt P08684); experiment: qHTS Assay for Inhibitors and Substrates of Cytochrome P450 3A4 (AID 884); note: nearly all actives have a fitted effect of over 50% in size; note: potency is the fitted concentration of half-maximal effect
Sequence of Cytochrome P450 3A4 (Homo sapiens) (P08684 whole entry, looked up): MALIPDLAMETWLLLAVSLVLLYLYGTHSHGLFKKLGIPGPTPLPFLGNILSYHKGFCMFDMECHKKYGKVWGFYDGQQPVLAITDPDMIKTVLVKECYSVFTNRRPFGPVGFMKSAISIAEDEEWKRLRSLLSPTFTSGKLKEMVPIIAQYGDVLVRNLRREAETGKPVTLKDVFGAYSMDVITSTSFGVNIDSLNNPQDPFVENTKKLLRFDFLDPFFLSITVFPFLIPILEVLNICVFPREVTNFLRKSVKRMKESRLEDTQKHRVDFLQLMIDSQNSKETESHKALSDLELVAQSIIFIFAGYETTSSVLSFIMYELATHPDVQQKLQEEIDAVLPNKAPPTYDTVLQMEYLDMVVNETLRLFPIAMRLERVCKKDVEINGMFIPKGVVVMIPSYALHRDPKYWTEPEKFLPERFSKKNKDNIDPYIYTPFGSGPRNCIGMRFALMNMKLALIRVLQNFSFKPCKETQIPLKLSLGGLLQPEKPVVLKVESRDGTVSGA
How it was run: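 Luminescent readout of luciferin produced by CYP3A4 (20 nM) dealkylation of Luciferin-PPXE, 25 uM (its KM). NADPH-driven reaction ran 60 min at RT after 10 min compound preincubation; data scaled to 57 uM ketoconazole as 100% inhibition.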

[2] = qHTS Assay for Lipid Storage Modulators (AID 1519; calls by dose curve); settings: Drosophila S3 cells, BODIPY lipid droplet/cell ratio, laser cytometry, cells loaded with oleic acid; for activity change, negative = inhibition: at 57.5 µM (top of the series)
How it was run: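 Cells seeded at 5,000 per well were treated with compounds over a concentration series and loaded with oleic acid (400 uM, as added). Lipid droplet fluorescence (488 nm excitation, 500-530 nm channel) was read by laser-scanning cytometry and normalized to 20 uM Triacsin C.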

[3] = biological target: DNA dC->dU-editing enzyme APOBEC-3G (Homo sapiens) (UniProt Q9HC16); experiment: qHTS for inhibitors of Vif-A3G interactions: Validation (AID 588379); note: 0% is about no effect
Sequence of DNA dC->dU-editing enzyme APOBEC-3G (Homo sapiens) (Q9HC16 whole entry, looked up): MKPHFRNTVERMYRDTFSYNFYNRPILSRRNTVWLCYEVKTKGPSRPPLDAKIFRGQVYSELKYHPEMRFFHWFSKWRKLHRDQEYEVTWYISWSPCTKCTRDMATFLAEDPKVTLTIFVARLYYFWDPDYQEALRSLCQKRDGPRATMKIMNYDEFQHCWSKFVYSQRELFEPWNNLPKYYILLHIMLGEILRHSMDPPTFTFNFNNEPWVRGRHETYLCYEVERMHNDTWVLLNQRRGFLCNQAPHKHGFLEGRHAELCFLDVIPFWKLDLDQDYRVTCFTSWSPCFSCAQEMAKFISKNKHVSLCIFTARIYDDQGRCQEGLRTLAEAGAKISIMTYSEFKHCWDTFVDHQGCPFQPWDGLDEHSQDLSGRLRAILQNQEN
How it was run: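 Yellow fluorescence (Ex 488, Em 500-530) of Vif-coexpressing HeLa A3G-eYFP cells, scanned by Acumen cytometer, reports blocked A3G degradation. Cells plated at 700/well overnight at 37 deg C before compound addition, then a further overnight compound incubation at 37 deg C.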

[4] = Confirmation and Secondary Assay for Modulators of Hemoglobin Beta Chain Splicing at IVS2 654 locus (AID 910);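 note: HeLa cells stably carrying EGFP split by mutant beta-globin IVS2-654 intron; % of control where 0% means no effect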
How it was run: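 HeLa cells stably expressing EGFP interrupted by β-globin IVS2-654 intron, seeded overnight in Opti-MEM/2% FCS, then treated 2 days at 37 °C. Restored splicing read as total peak GFP intensity per well by laser scanning cytometry (488 nm excitation, 500–520 nm emission); 500 nM antisense PNA as control.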

[5] = Confirmation and Secondary Assay for Modulators of Hemoglobin Beta Chain Splicing at IVS2 705 locus (AID 930);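 note: HeLa cells stably expressing the EGFP-705 splicing reporter; GFP fluorescence per well restored by corrected splicing of the IVS2-705 intron in EGFP; % of control where 0% means no effect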
How it was run: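 Assay measures total GFP intensity per well in HeLa EGFP-705 cells after 2 days with compound; mis-splicing normally truncates EGFP, so fluorescence indicates corrected splicing.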

[6] = biological target: Estrogen receptor (Homo sapiens) (UniProt P03372); experiment: qHTS assay for small molecule antagonists of estrogen receptor alpha signaling (AID 588513; active = well fitted curve in the direction sought with a large enough effect in the signal ratio, with a control signal flat, not every such curve was filed as active; the % refers to the signal ratio; note: % is set by controls: 0 for no effect and ±100 for the full control effect)
Sequence of Estrogen receptor (Homo sapiens) (P03372 whole entry, looked up): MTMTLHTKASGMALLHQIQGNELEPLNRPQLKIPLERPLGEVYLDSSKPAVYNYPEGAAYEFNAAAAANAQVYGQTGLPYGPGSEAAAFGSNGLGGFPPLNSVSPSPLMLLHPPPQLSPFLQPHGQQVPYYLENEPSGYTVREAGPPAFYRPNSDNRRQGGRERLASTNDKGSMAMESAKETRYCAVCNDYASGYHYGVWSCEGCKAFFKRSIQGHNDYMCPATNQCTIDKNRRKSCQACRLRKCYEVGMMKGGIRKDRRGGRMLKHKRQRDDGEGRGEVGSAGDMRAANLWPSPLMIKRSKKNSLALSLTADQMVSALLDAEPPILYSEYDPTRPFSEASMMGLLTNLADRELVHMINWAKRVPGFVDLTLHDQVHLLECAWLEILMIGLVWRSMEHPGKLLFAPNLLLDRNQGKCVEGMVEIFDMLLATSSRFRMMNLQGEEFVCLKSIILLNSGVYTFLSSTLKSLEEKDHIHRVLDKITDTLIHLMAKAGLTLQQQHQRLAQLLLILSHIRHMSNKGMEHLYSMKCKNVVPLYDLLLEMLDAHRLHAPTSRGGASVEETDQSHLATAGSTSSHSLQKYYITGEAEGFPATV
How it was run: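 Antagonist mode: inhibition of 0.5 nM 17-beta-estradiol-driven beta-lactamase reporter in HEK 293 ER-alpha-UAS-bla cells, 18 h at 37C, CCF4 readout after 2 h at RT. Normalised to estradiol and DMSO; titration fitted to Hill.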

[7] = biological target: Estrogen receptor (Homo sapiens) (UniProt P03372); experiment: qHTS assay for small molecule agonists of estrogen receptor alpha signaling (AID 588514; calls by dose curve;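 note: 0% = vehicle only and 100% = reference agonist; nearly all actives have a fitted effect of over 70% in size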)
How it was run: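 Efficacy is expressed against 20 nM 17-beta-estradiol (100%) and DMSO basal (0%); EC50 from Hill equation. Assay: beta-lactamase reporter in ER-alpha-UAS-bla HEK 293 cells, 18 h compound incubation, CCF4 detection.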

[8] = biological target: Peroxisome proliferator-activated receptor delta (Homo sapiens) (UniProt Q03181); experiment: qHTS assay for small molecule agonists of peroxisome proliferator-activated receptor delta signaling (AID 588534; calls by dose curve;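 note: 0% = DMSO basal wells and 100% = positive control agonist at 10 µM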)
Sequence of Peroxisome proliferator-activated receptor delta (Homo sapiens) (Q03181 whole entry, looked up): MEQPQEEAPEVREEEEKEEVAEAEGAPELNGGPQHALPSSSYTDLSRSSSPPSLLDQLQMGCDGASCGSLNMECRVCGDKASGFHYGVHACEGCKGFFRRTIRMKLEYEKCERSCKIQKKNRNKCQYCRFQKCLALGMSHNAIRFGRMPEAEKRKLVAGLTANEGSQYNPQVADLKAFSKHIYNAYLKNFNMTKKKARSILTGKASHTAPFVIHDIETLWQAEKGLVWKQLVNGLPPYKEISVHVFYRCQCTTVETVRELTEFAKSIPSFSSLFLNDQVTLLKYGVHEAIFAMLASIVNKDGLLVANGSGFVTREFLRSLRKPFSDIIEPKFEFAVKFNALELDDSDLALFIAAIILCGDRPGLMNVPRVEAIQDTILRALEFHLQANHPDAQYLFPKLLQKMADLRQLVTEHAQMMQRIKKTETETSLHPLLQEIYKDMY
How it was run: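 Agonist-mode qHTS; reporter cells, 5 hrs 37 C pre-incubation; compound titration, 18 hrs 37 C; CCF4 dye, 2 hrs RT; fluorescence read. EC50/efficacy via Hill fit.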

[9] = qHTS assay for small molecule antagonists of peroxisome proliferator-activated receptor delta signaling (AID 588535; active = well fitted inhibition curve with a large enough effect in the signal ratio, with a control signal flat, not every such curve was filed as active; the % refers to the signal ratio;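 for max response: cells co-treated with a PPAR-delta agonist as stimulator during compound exposure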); settings: HEK293T PPARd-UAS-bla, beta-lactamase FRET ratio, 18 h; 460 nm channel
How it was run: (§1)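 Fluorescence from CCF4-loaded GeneBLAzer PPAR-delta-UAS-bla HEK293T cells (2 hrs RT loading) quantified reporter inhibition after an 18 hr, 37 C compound exposure across a titration.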

[10] = biological target: Peroxisome proliferator-activated receptor delta (Homo sapiens) (UniProt Q03181); experiment: as above
How it was run: as §1

[11] = biological target: Peroxisome proliferator-activated receptor gamma (Homo sapiens) (UniProt P37231); experiment: qHTS assay for small molecule agonists of peroxisome proliferator-activated receptor gamma signaling (AID 588536; active = well fitted curve in the direction sought with a large enough effect in the signal ratio, with a control signal flat, not every such curve was filed as active; the % refers to the signal ratio;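 note: 0% = DMSO basal wells and 100% = rosiglitazone at 2 µM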)
Sequence of Peroxisome proliferator-activated receptor gamma (Homo sapiens) (P37231 whole entry, looked up): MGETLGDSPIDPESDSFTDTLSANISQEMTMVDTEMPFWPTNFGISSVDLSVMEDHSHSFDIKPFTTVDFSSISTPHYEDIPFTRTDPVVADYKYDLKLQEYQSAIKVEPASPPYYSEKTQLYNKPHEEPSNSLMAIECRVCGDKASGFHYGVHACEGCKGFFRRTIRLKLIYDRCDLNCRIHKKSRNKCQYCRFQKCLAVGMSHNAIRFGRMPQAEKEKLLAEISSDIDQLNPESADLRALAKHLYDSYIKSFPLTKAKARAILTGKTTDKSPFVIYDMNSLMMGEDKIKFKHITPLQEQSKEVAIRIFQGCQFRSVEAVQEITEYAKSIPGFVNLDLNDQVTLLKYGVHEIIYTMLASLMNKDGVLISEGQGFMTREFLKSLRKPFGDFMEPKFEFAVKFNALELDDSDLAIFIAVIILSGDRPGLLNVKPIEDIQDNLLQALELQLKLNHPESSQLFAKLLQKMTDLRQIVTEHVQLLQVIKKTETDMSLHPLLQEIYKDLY
How it was run: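 Beta-lactamase reporter read-out: CCF4 fluorescence (ex 405, em 460/530 nm) after 2 h at RT. HEK293 GeneBLAzer cells were treated for 16 h at 37 C. Hill fits gave EC50 and efficacy versus 2 uM rosiglitazone (100%) and DMSO (0%).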

[12] = biological target: Peroxisome proliferator-activated receptor gamma (Homo sapiens) (UniProt P37231); experiment: qHTS assay for small molecule antagonists of peroxisome proliferator-activated receptor gamma signaling (AID 588537; active = well fitted inhibition curve with a large enough effect in the signal ratio, with a control signal flat, not every such curve was filed as active; the % refers to the signal ratio;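 note: reporter cells co-stimulated with 50 nM rosiglitazone agonist during compound treatment; % of control where 0% means no effect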)
How it was run: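 Fluorescence at 460 and 530 nm (405 nm excitation) reported beta-lactamase cleavage of CCF4 after 2 h room-temperature loading. HEK293 reporter cells in 1% charcoal/dextran-treated FBS had received compound and rosiglitazone for 16 h.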

[13] = biological target: Vitamin D3 receptor (Homo sapiens) (UniProt P11473); experiment: qHTS assay for small molecule antagonists of vitamin D receptor signaling (AID 588541; calls by dose curve;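 note: receptor activated by calcitriol during compound treatment; % is set by controls: 0 for no effect and ±100 for the full control effect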)
Sequence of Vitamin D3 receptor (Homo sapiens) (P11473 whole entry, looked up): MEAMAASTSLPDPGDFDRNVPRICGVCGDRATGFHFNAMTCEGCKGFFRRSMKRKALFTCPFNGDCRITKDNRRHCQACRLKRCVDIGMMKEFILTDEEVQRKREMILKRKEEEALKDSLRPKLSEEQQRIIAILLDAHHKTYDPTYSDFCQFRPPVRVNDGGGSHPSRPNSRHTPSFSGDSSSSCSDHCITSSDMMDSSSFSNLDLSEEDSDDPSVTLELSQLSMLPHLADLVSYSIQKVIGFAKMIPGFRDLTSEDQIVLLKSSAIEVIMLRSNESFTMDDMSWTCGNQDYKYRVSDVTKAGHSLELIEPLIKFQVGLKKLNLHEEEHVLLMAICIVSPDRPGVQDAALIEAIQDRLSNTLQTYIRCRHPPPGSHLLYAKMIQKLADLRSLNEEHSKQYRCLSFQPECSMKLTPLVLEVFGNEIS
How it was run: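 VDR-UAS-bla HEK293T cells in 2% charcoal-stripped FBS were stimulated with 1-alpha,25-dihydroxyvitamin D3 (3 nM final) plus compound for 16 h at 37 C. The beta-lactamase CCF4 readout was normalized to 50 nM agonist and DMSO, and Hill fits gave IC50.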

[14] = biological target: Vitamin D3 receptor (Homo sapiens) (UniProt P11473); experiment: qHTS assay for small molecule agonists of vitamin D receptor signaling (AID 588543; calls by dose curve;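 note: 0% = DMSO basal and 100% = reference agonist control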)
How it was run: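 Agonist-mode beta-lactamase reporter: HEK293T VDR-UAS-bla cells in charcoal-stripped 2% FBS, compound series 16 h 37 C, CCF4 2 h RT. EC50 from Hill fit, scaled against DMSO and 50 nM calcitriol control.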

[15] = qHTS assay for small molecule agonists of retinoid X receptor alpha signaling (AID 588544; calls by dose curve;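 for activation: 0% = DMSO basal wells and 100% = reference agonist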); settings: HEK293T RXRa-UAS-bla, beta-lactamase reporter, 18 h; 530 nm emission
[16] = biological target: Retinoic acid receptor RXR-alpha (Homo sapiens) (UniProt P19793); experiment: as above
Sequence of Retinoic acid receptor RXR-alpha (Homo sapiens) (P19793 whole entry, looked up): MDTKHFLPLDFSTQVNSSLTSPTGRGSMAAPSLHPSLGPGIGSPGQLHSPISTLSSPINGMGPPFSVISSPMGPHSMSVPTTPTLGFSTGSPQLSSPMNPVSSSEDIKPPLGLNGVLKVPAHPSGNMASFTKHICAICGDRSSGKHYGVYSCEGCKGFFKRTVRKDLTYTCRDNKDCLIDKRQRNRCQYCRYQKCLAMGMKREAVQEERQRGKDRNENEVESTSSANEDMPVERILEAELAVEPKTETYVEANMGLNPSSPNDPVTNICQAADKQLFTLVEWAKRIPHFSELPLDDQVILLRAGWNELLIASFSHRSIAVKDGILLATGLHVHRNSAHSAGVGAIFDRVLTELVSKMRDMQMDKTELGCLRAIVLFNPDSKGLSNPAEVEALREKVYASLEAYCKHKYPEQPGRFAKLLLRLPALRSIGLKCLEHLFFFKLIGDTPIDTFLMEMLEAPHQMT

[17] = biological target: Thyroid hormone receptor beta (Homo sapiens) (UniProt P10828); experiment: qHTS assay for small molecule agonists of thyroid hormone receptor beta signaling (AID 588545; calls by dose curve)
Sequence of Thyroid hormone receptor beta (Homo sapiens) (P10828 whole entry, looked up): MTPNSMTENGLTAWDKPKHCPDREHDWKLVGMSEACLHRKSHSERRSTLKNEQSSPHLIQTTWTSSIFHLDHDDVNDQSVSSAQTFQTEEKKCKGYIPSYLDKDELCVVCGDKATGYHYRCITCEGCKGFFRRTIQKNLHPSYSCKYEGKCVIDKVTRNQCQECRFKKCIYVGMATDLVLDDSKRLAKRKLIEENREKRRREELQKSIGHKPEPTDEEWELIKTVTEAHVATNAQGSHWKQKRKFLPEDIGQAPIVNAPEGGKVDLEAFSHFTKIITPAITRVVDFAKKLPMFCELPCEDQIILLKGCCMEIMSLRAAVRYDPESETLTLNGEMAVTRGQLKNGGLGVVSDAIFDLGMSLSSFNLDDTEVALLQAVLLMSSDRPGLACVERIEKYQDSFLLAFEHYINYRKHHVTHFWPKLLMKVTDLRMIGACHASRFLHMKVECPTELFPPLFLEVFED
How it was run: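 In this cell-based screen, titrated compounds act on HEK 293 cells held in medium with 2% charcoal/dextran FBS, NEAA and pyruvate for 18 hrs at 37 C. Responses are expressed relative to T3 (10 nM) as 100% and basal DMSO as 0%.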

[18] = qHTS assay for small molecule antagonists of retinoid X receptor alpha signaling (AID 588546; active = well fitted inhibition curve with a large enough effect in the signal ratio, with a control signal flat, not every such curve was filed as active; the % refers to the signal ratio;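 note: cells stimulated with 9-cis-retinoic acid as agonist; % is set by controls: 0 for no effect and ±100 for the full control effect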); settings: HEK293T RXRa-UAS-bla, beta-lactamase ratio, antagonist mode; measured here: W530 green channel, cytotoxicity proxy
How it was run: (§2)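 Beta-lactamase reporter inhibition, read as CCF4 fluorescence ratio (ex 405, em 460/530 nm) after 2 h at RT. HEK293T UAS-bla cells, 2500/well, were stimulated with 9-cis-RA at 500 or 100 nM final alongside test compound for 18 h at 37 C.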

[19] = biological target: Retinoic acid receptor RXR-alpha (Homo sapiens) (UniProt P19793); experiment: as above; settings: HEK293T RXRa-UAS-bla, beta-lactamase ratio, antagonist mode
How it was run: as §2

[20] = biological target: Thyroid hormone receptor beta (Homo sapiens) (UniProt P10828); experiment: qHTS assay for small molecule antagonists of thyroid hormone receptor beta signaling (AID 588547; active = well fitted inhibition curve with a large enough effect in the signal ratio, with a control signal flat, not every such curve was filed as active; the % refers to the signal ratio;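 note: cells stimulated with 0.4 nM T3 agonist during compound exposure; % is set by controls: 0 for no effect and ±100 for the full control effect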); settings: TR-UAS-bla HEK293, beta-lactamase ratio, antagonist mode, 18 h
How it was run: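 TR-UAS-bla GripTite HEK293 cells in 2% charcoal/dextran FBS medium; compounds 0.59 nM to 92 uM with T3 at 0.4nM final, 18 h at 37 C. Beta-lactamase read by CCF4 fluorescence (460/530 nm); Hill fits gave IC50 and efficacy.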

[21] = qHTS assay for small molecule agonists of the antioxidant response element (ARE) signaling pathway (AID 651741; active = well fitted activation curve with a large enough effect in the signal ratio; the % refers to the signal ratio; note: % of control where 0% means no effect)
How it was run: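 Stably integrated ARE-beta-lactamase reporter HepG2 cells; 16 h compound incubation, 37 C; LiveBLAzer FRET substrate 2 h at room temperature; fluorescence intensity.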

[22] = qHTS assay for environmental chemicals that activate the Aryl hydrocarbon Receptor (AhR) signaling pathway (AID 651777); settings: 1A2-DRE human hepatoma cells, luciferase, 24 h; activation: stronger effect = higher value; note: % of control where 0% means no effect; nearly all actives have a fitted effect of over 15% in size
How it was run: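 Stable CYP1A2 promoter/DRE-luciferase human hepatoma line treated 24 hr; One-Glo luminescence, 30 min RT.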

[23] = biological target: Peroxisome proliferator-activated receptor alpha (Homo sapiens) (UniProt Q07869); experiment: qHTS assay for small molecule agonists of the peroxisome proliferator-activated receptor alpha (PPARalpha) signaling pathway (AID 651778); settings: PathHunter PPARalpha complementation, chemiluminescence, 6 h; stronger effect = higher value; note: % of control where 0% means no effect
Sequence of Peroxisome proliferator-activated receptor alpha (Homo sapiens) (Q07869 whole entry, looked up, the tested form may be a part): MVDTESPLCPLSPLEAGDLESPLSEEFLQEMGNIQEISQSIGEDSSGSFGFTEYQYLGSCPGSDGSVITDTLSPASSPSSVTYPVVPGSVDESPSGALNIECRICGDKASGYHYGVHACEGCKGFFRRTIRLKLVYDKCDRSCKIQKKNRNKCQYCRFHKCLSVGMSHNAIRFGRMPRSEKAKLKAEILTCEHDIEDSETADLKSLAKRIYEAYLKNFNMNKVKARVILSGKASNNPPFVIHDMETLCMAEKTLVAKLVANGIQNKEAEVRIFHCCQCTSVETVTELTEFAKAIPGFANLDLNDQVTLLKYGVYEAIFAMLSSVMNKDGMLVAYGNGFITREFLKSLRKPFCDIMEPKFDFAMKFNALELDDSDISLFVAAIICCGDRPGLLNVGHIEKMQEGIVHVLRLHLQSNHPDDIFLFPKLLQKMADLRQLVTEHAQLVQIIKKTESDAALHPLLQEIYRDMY
How it was run: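 Enzyme-fragment complementation assay in which ligand-bound PPARalpha translocates and forms an active enzyme that generates chemiluminescence. Cells were plated overnight, exposed to compound for 6 hr at 37 C, and then given detection reagent for 60 min at room temperature.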

[24] = qHTS assay for small molecule agonists of the antioxidant response element (ARE) signaling pathway measured by Nrf2-dependant transcriptional activity (AID 720636; active = well fitted curve in the direction sought with a large enough effect in the repeat runs; an effect the other way counts as inactive or inconclusive;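 note: HepG2 cells with an ARE-driven luciferase reporter; % of control where 0% means no effect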)
How it was run: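 Reporter gene assay, HepG2 ARE-luc: 16 hr compound, 37 C, 5% CO2; read-out luciferase luminescence.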

[25] = qHTS assay for small molecule agonists of the antioxidant response element (ARE) signaling pathway measured by Nrf2-dependant transcriptional activity - cell viability counter screen (AID 720653; active = well fitted curve in the direction sought with a large enough effect in the repeat runs; an effect the other way counts as inactive or inconclusive; note: % is set by controls: 0 for no effect and ±100 for the full control effect); settings: ARE-bla HepG2 viability, CellTiter-Glo ATP luminescence, 16 h; stronger effect = lower value
How it was run: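 ARE-bla HepG2 cells treated with compounds for 16 h at 37C; this counter screen measures viability as intracellular ATP by CellTiter-Glo luminescence after 30 min at room temperature.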

[26] = qHTS assay for cell viability of HEK293 cells (AID 743288); settings: ATP luminescence (CellTiter-Glo), 18 h; max response: stronger effect = lower value; note: % is set by controls: 0 for no effect and ±100 for the full control effect; nearly all actives have a fitted effect of over 50% in size
How it was run: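 Readout is luciferase-coupled ATP content (CellTiter-Glo luminescence, 30 min room temperature) as a measure of metabolically competent cells. Parental HEK293 cells were plated 5 h or more before compound addition, then treated 18 h at 37 C.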

[27] = qHTS assay for cell viability of the p53RE-bla HCT-116 cell line (AID 743292); note: % is set by controls: 0 for no effect and ±100 for the full control effect; nearly all actives have a fitted effect of over 55% in size
How it was run: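 Readout: CellTiter-Glo luminescence after 30 min RT. Treatment: compounds in DMSO, 16 h, 37 C. Cells: CellSensor p53RE-bla HCT-116, 4,000/well, preincubated 5 h.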

[28] = biological target: Nuclear receptor subfamily 1 group I member 2 (Rattus norvegicus) (UniProt Q9R1A7); experiment: qHTS assay for small molecule activators of the rat pregnane X receptor (rPXR) signaling pathway (AID 651751; call rule not given here; note: 0% is about no effect); settings: rPXR reporter cells, luciferase (One-Glo), 24 h
Sequence of Nuclear receptor subfamily 1 group I member 2 (Rattus norvegicus) (Q9R1A7 whole entry, looked up): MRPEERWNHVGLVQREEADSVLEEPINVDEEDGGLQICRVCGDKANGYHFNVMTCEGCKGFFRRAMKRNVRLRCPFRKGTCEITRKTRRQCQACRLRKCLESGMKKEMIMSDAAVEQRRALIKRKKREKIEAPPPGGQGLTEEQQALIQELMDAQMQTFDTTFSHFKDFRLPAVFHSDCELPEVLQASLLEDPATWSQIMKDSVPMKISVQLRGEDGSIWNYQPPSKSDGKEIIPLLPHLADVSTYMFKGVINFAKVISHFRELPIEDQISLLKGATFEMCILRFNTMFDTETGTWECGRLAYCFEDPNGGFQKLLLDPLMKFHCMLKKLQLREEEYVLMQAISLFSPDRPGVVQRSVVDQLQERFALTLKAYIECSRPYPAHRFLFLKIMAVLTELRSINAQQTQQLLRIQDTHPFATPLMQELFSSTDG

[29] = qHTS assay for small molecule activators of the human pregnane X receptor (PXR) signaling pathway (AID 720659; call rule not given here; note: 0% is about no effect)
[30] = biological target: Cytochrome P450 3A4 (Homo sapiens) (UniProt P08684); experiment: qHTS Assay for Activators of Cytochrome P450 3A4 (AID 885); note: nearly all actives have a fitted effect of over 65% in size
How it was run: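 Activators are scored by enhanced luminescence from CYP3A4 conversion of luciferin-PPXE (25uM, equal to KM) to luciferin, after 60 min at RT with an NADPH-regenerating system.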

[31] = measured here: cell count channel max response
[32] = measured here: lipid channel max response

C[C@]1(C(=O)O)CCC[C@]2(C)c3cc(O)ccc3CC[C@@H]12
-21.1%: max response [2, 31]
-24.8%: max response [2, 32]
inactive: Potency [1] | activity change, negative = inhibition [2] -6.36% | outcome [3]

CNC(=O)CSP(=S)(OC)OC
27.9%: max response [9]
1.7%: max response [18]
inactive: Potency [1] | Potency [4] | Potency [5] | activity change, negative = inhibition [2] 4.16% | Potency [6] | Potency [7] | outcome [8] | Potency [10] | outcome [11] | Potency [12] | outcome [13] | outcome [14] | Potency [16] | outcome [17] | max response [19] -6.5% | activity change % (negative = inhibition) [20] -15.4% and 6.49% | Potency [21] | activation [22] 0.301% and 4.06% | max response [23] -2.63% and -0.399% | outcome [24] | max response [25] -1.41% and -0.459% | max response [26] -6.64% and -7.96% | Potency [27] | max response [28] -3.03% and -0.565% | outcome [29]
5.57%: max response [2, 31]
8.94%: max response [2, 32]
1.61%: max response [15]

CC1(C)C(=O)C=C[C@@]2(C)C1CC(O)[C@]1(C)C2CC[C@@]2(C)C(c3ccoc3)OC(=O)C3O[C@]312 (some centres not stated)
inactive: Potency [30] | Potency [4] | Potency [5] | activity change, negative = inhibition [2] -4.48%
active: Potency [1] 3.98 µM
13.8%: max response [2, 31]
11.5%: max response [2, 32]
